Compound activity from PubChem BioAssay.
Most compounds without a hit are left out; they make up all but 2.9% or so of the library.
IP6K1 inh – IP6K1 kinase inhibition; Q92551; IP6K1 kinase, ADP-Glo luminescence, 2 h; hits give low values; activity change, % (series mostly up to about 58 µM); hit rate 0.81% among 140,000; in the data active = activity change below about -25%; note: % is set by controls: 0 for no effect and ±100 for the full control effect
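ADP-Glo luminescence measures ADP made by human IP6K1 during a 2 h RT reaction with ATP/IP6 (mix at 1.3 mM/130 uM); top library doses 57.5 and 19.1 uM final.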
SNCA viab count – cell viability loss counter-screen; HEK-293-SNCA-luc viability, GF-AFC fluorescence, 24 h; Potency, µM (doses to about 57.1 µM), inactives show at the highest dose activity change, negative = cytotoxicity, actives largely listed as cytotoxic; hit rate 0.12% among 150,000; AID 1671193;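 note: potency is the fitted concentration of half-maximal effect; 0% = DMSO-treated cells and -100% = medium-only wells without cells; nearly all actives have a fitted effect of over 30% in size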
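Cytotoxicity counterscreen: after 24 h compound treatment of genome-edited SNCA-luciferase HEK-293 cells, live-cell protease substrate GF-AFC read by fluorescence after 30 min; activity scaled between DMSO (0%) and medium-only (-100%), curves Hill-fitted.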
KDM5B inh – inhibitors of human KDM5B histone demethylase | KDM5B demethylase, FDH-coupled NADH fluorescence (FDH is formaldehyde dehydrogenase) | AID 1347165 | hit rate 2.6% among 220,000 | Potency, µM (doses to about 57.7 µM), actives largely listed as inhibitors | Q9UGL1; note: potency is the fitted concentration of half-maximal effect; 0% is about no effect; nearly all actives have a fitted effect of over 70% in size
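KDM5BΔAP (200 nM final) in 50 mM HEPES pH 7.5, 0.01% Tween-20 was preincubated 10 min at RT with compound over a concentration range. Substrate mix (H3K4me3 12.5 µM, α-KG 25 µM, Fe²⁺, ascorbate, NAD⁺, FDH) was added, and NADH fluorescence change over 30 min gave dose-response curves.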
SNCA expr inh – SNCA gene expression inhibition; hit rate 0.17% among 140,000; HEK-293 SNCA-luciferase knock-in, luminescence, 24 h; Potency, µM (titrated, usually from 57.2 µM), inactives show at the highest dose activity change, negative = inhibition, actives largely listed as inhibitors;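 note: potency is the fitted concentration of half-maximal effect; plate controls were DMSO cells for no effect and cell-free wells for full effect; nearly all actives have a fitted effect of over 45% in size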
IP6K1 inh cnf – confirmation of human IP6K1 inhibitors. Potency, µM (titrated, usually from 49 µM), for inactives: at the highest dose activity change, negative = inhibition, hits mostly inhibitors. AID 1645852. shares compounds with IP6K1 inh. recombinant IP6K1 kinase, ADP-Glo luminescence, 2 h. hit rate 13% among 1,200; note: potency is the fitted concentration of half-maximal effect; % is set by controls: 0 for no effect and ±100 for the full control effect; nearly all actives have a fitted effect of over 65% in size
The depositor's hits bear a star; [ ] = another dose, or the depositor's remark. Unless noted, calls come from the whole dose curve; as a rule, active = well fitted curve in the direction sought with a large enough effect; inconclusive = small, poorly fitted or top-dose-only effect, or another doubt; inactive = no such curve, though single readings can be large; an effect the other way counts as inactive or inconclusive.

What do the screens show for `O=C(NC1CCN(Cc2cccc(-c3ccc(F)c(F)c3)c2)CC1)c1ccc(F)cc1`?
IP6K1 inh: 2; SNCA viab count: -17%; SNCA expr inh: -25%

How did CN(Cc1ccccc1)C(=O)N1CCN(C(=O)c2cc(-c3cccc(Cl)c3)n[nH]2)CC1 do in these assays?
KDM5B inh: inactive

What do the screens show for `C[C@@H]1CCN(C(=O)CC#N)C[C@@H]1N(C)c1ncnc2[nH]ccc12`?
IP6K1 inh cnf: 4%

What do the screens show for `CN1Cc2ncnc(NCCc3ccc(F)cc3)c2CN(c2ccc(Cl)cc2)C1=O`?
IP6K1 inh: -29*; SNCA viab count: -26%; KDM5B inh: inactive; SNCA expr inh: inconclusive; IP6K1 inh cnf: -7%

How did COc1ccccc1N1CCN(S(=O)(=O)c2ccc(F)c(C(=O)Nc3ccc(C)c(F)c3)c2)CC1 do in these assays?
IP6K1 inh: -28*; SNCA viab count: 0%; KDM5B inh: inconclusive; SNCA expr inh: -14%; IP6K1 inh cnf: 3%

What do the screens show for `Cc1ccc(-c2cc(C(=O)N3CCC(c4nc(C5CCOCC5)no4)C3)c3ccccc3n2)cc1C` (centres undefined)?
IP6K1 inh: -28*; SNCA viab count: inconclusive; KDM5B inh: 25µM*; SNCA expr inh: 10µM*; IP6K1 inh cnf: -2%

Results for O=C(Nc1ccc(Cl)cc1)NC1CCN(c2nccc(Nc3ccccc3F)n2)CC1 ?
IP6K1 inh: 3; SNCA viab count: 6%[12.5 µM]; SNCA expr inh: -28%

Results for O=Cc1ccc(-c2ccc(C(=O)O)cn2)cc1 ?
IP6K1 inh: -27*; SNCA viab count: 2%[87.6 µM]; KDM5B inh: 22µM*; SNCA expr inh: 9%[87.6 µM]; IP6K1 inh cnf: 6%

Results for Cc1ccc(NC(=O)C(C#N)C(=O)CC(C)C)cc1 (centres undefined) ?
KDM5B inh: inactive

Results for C=CCN(Cc1nc(-c2ccccc2)no1)Cc1nccn1C ?
IP6K1 inh: -38*; SNCA viab count: -6%; KDM5B inh: inactive; SNCA expr inh: 70%; IP6K1 inh cnf: -12%

What do the screens show for `COc1ccc(NC(=O)c2cc(-c3ccc[nH]3)n[nH]2)cc1F`?
IP6K1 inh: 13; SNCA viab count: -2%; KDM5B inh: inactive; SNCA expr inh: 1%; IP6K1 inh cnf: inconclusive

What do the screens show for `Cc1ccc(OCCCCn2cnc3ccccc32)cc1`?
IP6K1 inh: -33*; SNCA viab count: 8%; KDM5B inh: inconclusive; SNCA expr inh: 14%; IP6K1 inh cnf: inconclusive

Results for CCCCOc1ccccc1C1CC(=O)Nc2cc(C)c(C)cc21 (centres undefined) ?
IP6K1 inh: -28*; SNCA viab count: inconclusive; KDM5B inh: inactive; SNCA expr inh: inconclusive; IP6K1 inh cnf: -10%

What do the screens show for `Cc1c(CN(C)CC2(O)CCCN(Cc3ccc(C(C)C)cc3)C2=O)cnn1C` (centres undefined)?
IP6K1 inh: -37*; SNCA viab count: 3%; KDM5B inh: inactive; SNCA expr inh: -6%; IP6K1 inh cnf: -6%

Results for COc1ccc(CCNC(=O)c2cc3c(-c4ccccc4F)nn(C)c3s2)c(OC)c1 ?
IP6K1 inh: 5; SNCA viab count: -17%; KDM5B inh: inconclusive; SNCA expr inh: -8%

What do the screens show for `O=C(NCc1cccc(C(F)(F)F)c1)c1ccc2nc(-c3ccccn3)oc2c1`?
IP6K1 inh: -2; SNCA viab count: -1%; SNCA expr inh: 34%

Results for Cc1cc(OCC(=O)Nc2nc3ccccc3[nH]2)c2c(C)cc(=O)oc2c1 ?
KDM5B inh: inactive

What do the screens show for `COc1ccc(NC(=O)c2cccc3c2CCN3C(=O)c2ccc(F)cc2)c(OC)c1`?
IP6K1 inh: -7; SNCA viab count: -22%; KDM5B inh: inconclusive; SNCA expr inh: inconclusive

How did CS(=O)(=O)c1cnc(NC2CCCC2)nc1C1CCCNC1 (centres undefined) do in these assays?
IP6K1 inh: 44; SNCA viab count: 2%; KDM5B inh: inactive; SNCA expr inh: 85%
